Each structure is given as a SMILES string. Out of some 16,000 compounds screened, about 5,700 (36%) were called active. Another 24% or so got no clear call; they are omitted. The list shows a part of the results. A number with no mark means an inactive call. The call rests on the fitted dose curve; in most records, active means well fitted curve in the direction sought with a large enough effect; inconclusive means small, poorly fitted or top-dose-only effect, or effect the other way; inactive means no such curve, though single readings can be large or run the other way.

Usually AC50 stands for the concentration at which the activity in the assay is half-maximal.
On the % scale 0 is the no-effect control and ±100 the full control effect.

In the assay the target is Cytochrome P450 1A2 (Homo sapiens) (UniProt P05177). As to the kind of experiment: Cytochrome panel assay with activity outcomes. As to conditions: recombinant CYP, pro-luciferin dealkylation, luminescence, p450-cyp1a2; series mostly up to 57.1 µM; activity, negative = inhibition: at the top concentration.
Cytochrome P450 1A2 (Homo sapiens), sequence (P05177 whole entry, looked up): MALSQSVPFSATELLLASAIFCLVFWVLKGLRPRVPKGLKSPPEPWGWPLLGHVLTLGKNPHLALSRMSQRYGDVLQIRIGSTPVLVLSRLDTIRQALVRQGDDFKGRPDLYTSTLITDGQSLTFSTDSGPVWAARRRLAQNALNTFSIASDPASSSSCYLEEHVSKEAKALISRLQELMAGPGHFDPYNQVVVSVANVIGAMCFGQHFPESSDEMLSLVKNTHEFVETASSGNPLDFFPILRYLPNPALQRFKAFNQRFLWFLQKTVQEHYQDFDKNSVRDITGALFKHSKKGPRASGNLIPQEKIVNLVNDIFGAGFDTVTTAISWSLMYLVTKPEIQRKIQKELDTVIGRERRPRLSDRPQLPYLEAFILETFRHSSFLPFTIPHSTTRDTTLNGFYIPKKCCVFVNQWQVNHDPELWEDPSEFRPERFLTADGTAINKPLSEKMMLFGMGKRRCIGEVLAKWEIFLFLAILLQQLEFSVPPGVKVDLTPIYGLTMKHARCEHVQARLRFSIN
Turning to `C[C@@H]1C[C@H](OC(=O)[C@@H](O)c2ccccc2)CC(C)(C)N1C`, the activity, negative = inhibition was -5.2% [at 25.6 µM].
`O=C(O)C(Cc1cccs1)C(=O)O`: the activity, negative = inhibition was -2.09% [at 2.29 µM].
For `COc1ccc2c(c1)CCC1C2CC[C@]2(C)[C@H](NCCCCCCN3C(=O)C=CC3=O)CC[C@@H]12` (stereo partly drawn), the “activity, negative = inhibition” value is -3.41%.
Still for that read-out and setting: as for `CC(=O)OC[C@@H]1O[C@H](CCON=C(C)C)C=C[C@@H]1OC(C)=O`, the figure is 4.98% [at 11.4 µM]; as for `Cc1ccc(NC(=O)c2cc(NC(=O)CCCC(=O)O)ccc2Cl)cc1Cl`, 4.24%.
Regarding `O=C(c1cnccn1)N1CCC[C@@]2(CCN(c3ccncc3)C2)C1`, the “activity, negative = inhibition” value is -10.2%.
For the compound `Cc1ccc(NC(=O)CCC(=O)NNC(=O)c2cccs2)c(C)c1`, the “activity, negative = inhibition” value was -14.3%.
Regarding `CCC(=O)n1nc(-c2ccc(OC)cc2)nc1N`, the AC50 is 2 µM (active).
Turning to `COc1ccc(N2CC(C(=O)Nc3cc(C)on3)CC2=O)cc1` (stereo not drawn), the “activity, negative = inhibition” value is -2.16%.
As for `C=CCSc1nc2ccccc2n1C(=O)/C=C/c1cc(OC)c(OC)c(OC)c1`, the AC50 was 7.08 µM (active).
On to `Cc1nc(-c2c(C(F)(F)F)noc2-c2ccc(O)cc2O)cs1`, for which the half-maximal activity concentration (AC50) is 12.6 µM (active).
As to `Cc1cc2c(nc1C)CCCCN2C[C@H](O)CN1CCCc2nc(-c3ccc(Br)cc3)ccc21`, the “activity, negative = inhibition” value was -8.63% [at 11.4 µM].
`Cc1cccc(C(=O)NN(C)c2nc(-c3ccccc3)nnc2C(F)(F)F)c1`: the “activity, negative = inhibition” value was 21.4%.
On the same count and under the same terms, as for `O=C1CC(N2CCOCC2)C(=O)N1c1cccc(Cl)c1` (stereo not drawn), the figure is 2.37%.
Regarding `O=C(Nc1cccc(F)c1)N1CC[C@@]2(CCCN(C(=O)c3cc(C(F)(F)F)cc(C(F)(F)F)c3)C2)C1`, the “activity, negative = inhibition” value is -14.9%.
With `O=c1c2ccc(Cl)cc2nc(-c2cccc(C(F)(F)F)c2)n1O`, the AC50 was 1.26 µM (active).
As for `O=C(COc1ccc(Cl)cc1)N(Cc1ccccc1)c1ccccn1`, the AC50 is 2.24 µM (active).
In the case of `COc1cccc([C@H]2Oc3ccc(OC)cc3/C(=N\O[C@@H]3O[C@H](COC(C)=O)[C@H](OC(C)=O)[C@H](OC(C)=O)[C@H]3OC(C)=O)[C@@H]2O)c1`, the activity, negative = inhibition is 2.78% [at 11.4 µM].
Regarding `CCCOc1ccc(C(=O)NNC(=S)NC(=O)CC)cc1`, the “activity, negative = inhibition” value was -5.86%.
Same read-out and setting: as for `CC(=O)NS(=O)(=O)c1ccc(NC(=S)NC(=O)C(C)(C)C)cc1`, the figure is 3.06%.
Turning to `O=C(Nc1cccc([N+](=O)[O-])c1)c1ccc(CSc2ccccc2)cc1`, the “activity, negative = inhibition” value is -21.6%.
Take `COc1cc2cc(CN(CCCO)S(=O)(=O)c3ccccc3Cl)c(=O)[nH]c2cc1OC`: the “activity, negative = inhibition” value was -22.7%.
As for `COC(=O)CN1C(=O)S/C(=C/c2ccc(N3CCCCC3)o2)C1=O`, the AC50 is 0.891 µM (active).
On to `Cc1cc(C)nc(NN2C(=O)/C(=C/c3ccccc3)SC2=S)n1`, for which the “activity, negative = inhibition” value is -1.03%.
The same measure, in the same setting: in the case of `O=S(=O)(c1cnccc1N1CCN(/N=C/c2ccccc2)CC1)N1CCCCC1` it was -18.1%.
The same measure, in the same setting: as for `O=P(O)(COc1ccccc1)COc1ccccc1`, the figure is -1.64%.
Take `COC(=O)CSc1ccc(C#N)c(SCC(=O)OC)c1`: the AC50 was 25.1 µM (active).
The same measure, in the same setting: as for `O=c1c(-c2cccc(Cl)c2)nc2cncnc2n1-c1ccccc1`, the figure is 2 µM (active).
Consider `O=C(Nc1ccc2nc(-c3ccc(Br)o3)[nH]c2c1)c1ccco1`, for which the AC50 is 3.55 µM (active).
Take `COCCn1c(=O)c(-c2cc(F)cc(F)c2)nc2cnc(N3CCNCC3)nc21`: the concentration at half-maximal activity (AC50) is 6.31 µM (active).
Same read-out and setting: as for `O=C(Cc1ccccc1)Nc1nc2ccc(Cl)cc2c2nc(-c3ccco3)nn12`, the figure is 0.2 µM (active).
As to `CNC(=S)NNC(=O)COc1ccccc1C`, the half-maximal activity concentration (AC50) was 15.8 µM (active).
Take `Nc1nc(SCC(=O)O)[nH]c(=O)c1N`: the “activity, negative = inhibition” value is -10.3% [at 11.4 µM].
Regarding `Cc1ccc(OC(=O)c2cccc(C(=O)Oc3ccc(C)cc3)n2)cc1`, the “activity, negative = inhibition” value is 13.2%.
Still for that read-out and setting: as for `Cc1c(Cl)c([N+](=O)[O-])nn1CC(=O)Nc1c(C)n(C)n(-c2ccccc2)c1=O`, the figure is -2.44%.
On to `N#Cc1cccc(NC(=O)N2CCC3(CC2)CCN(C(=O)c2csnn2)CC3)c1`, for which the “activity, negative = inhibition” value is -15.9%.
For `CN1CCc2c(c3ccccc3n2C)C1`, the AC50 is 12.6 µM (active).
The same measure, in the same setting: in the case of `O=C1c2ccccc2C(=O)N1CC1CCCO1` (stereo not drawn) it was 14.1 µM (active).
As for `C=CCc1cccc2cc(C(=O)N(CC)CC)c(=O)oc12`, the AC50 was 1.41 µM (active).
On the same count and under the same terms, in the case of `O=c1c(CCc2ccccc2)nc2cncnc2n1C1CC1` it was 6.31 µM (active).
Still for that read-out and setting: as for `CN(C)c1ncc2nc(CCc3ccccc3)c(=O)n(C3CC3)c2n1`, the figure is 3.16 µM (active).
Still for that read-out and setting: as for `COc1ccc(Oc2ncc3nc(CCc4ccccc4)c(=O)n(C4CC4)c3n2)cc1`, the figure is 12.6 µM (active).
As for `CCOc1ccc(-n2c(=O)[nH]cc(C(=O)N3CCCc4ccccc43)c2=O)cc1`, the “activity, negative = inhibition” value is -5.33%.
For `CC[C@H]1CN(C)[C@H]2Cc3c([nH]c4ccccc34)C(=O)C[C@H]1[C@H]2C(=O)OC`, the “activity, negative = inhibition” value is -10.5% [at 11.4 µM].
As for `N#C/C(=C\c1ccc(O)c(O)c1)C(N)=O`, the AC50 was 39.8 µM (active).
Turning to `CCN(/C=N/c1sc2c(c1C#N)CCCCC2)CC`, the AC50 is 2.51 µM (active).
With `COCCn1c(=O)c(-c2ccccc2)nc2cncnc21`, the AC50 was 0.794 µM (active).
On the same count and under the same terms, in the case of `Cc1nc2ccccc2nc1SCC(=O)N1CCC(C)CC1` it was 3.55 µM (active).
For the compound `Cn1cc(-c2nc3cncnc3n(C3CC3)c2=O)c2ccccc21`, the AC50 is 0.2 µM (active).
For the compound `CCNc1ncc2nc(C)c(=O)n(CCc3ccccc3)c2n1`, the AC50 was 1.58 µM (active).
The same measure, in the same setting: as for `COC(=O)c1ccc(C23CC2(C(NP(=O)(c2ccccc2)c2ccccc2)c2ccccc2)C3)cc1` (stereo not drawn), the figure is 15.8 µM (active).
Regarding `O=S(=O)(c1ccccc1)N1CCC2(CCN(Cc3ccncc3)CC2)CC1`, the “activity, negative = inhibition” value is -9.3%.
On the same count and under the same terms, as for `CC(=O)OC[C@H]1O[C@@H](O/N=C(\C)CCC(=O)OC[C@@H]2O[C@H](C#Cc3ccccc3)C=C[C@@H]2Oc2ccc(C)cc2)[C@H](OC(C)=O)[C@@H](OC(C)=O)[C@H]1OC(C)=O`, the figure is -5.25% [at 11.4 µM].
Regarding `c1nc(NC2CCNCC2)c2cc(-c3ccc4c(c3)OCO4)ccc2n1`, the AC50 is 12.6 µM (active).
`CCCC1(C(=O)OC)C=C2C(=C(C(C)C)C(=O)C2C)CN1` (stereo not drawn): the “activity, negative = inhibition” value was -20.3%.
As for `COc1ccc(-n2c(=O)c(-c3cn(C)c4ccccc34)nc3cnc(N4CCNCC4)nc32)cc1`, the AC50 is 15.8 µM (active).
With `Clc1ccc(Cn2c(-c3cccnc3Cl)nc3ccccc32)c(Cl)c1`, the AC50 is 12.6 µM (active).
In the case of `C=CCn1c(COc2ccccc2)nnc1SCC(=O)N/N=C/c1ccc(C)cc1`, the AC50 is 3.55 µM (active).
With `COc1cccc(/C=N/n2c(=S)n(C)c3cc(C)c(C)cc32)c1OC`, the AC50 was 2.24 µM (active).
On to `C[C@]12CC3CC(N)(C1)C[C@@](C)(C3)C2`, for which the “activity, negative = inhibition” value was -0.566%.
For the compound `CC(=O)Nc1ccc(S(=O)(=O)N2CCC(N(C)CCC(C)C)CC2)cc1`, the “activity, negative = inhibition” value is -6.77%.
On the same count and under the same terms, as for `COCC(C)NCc1cccc(C)c1` (stereo not drawn), the figure is -15.4%.
Turning to `O=C(NCCCCc1ccccc1)C1CC(c2ccccc2[N+](=O)[O-])=NO1` (stereo not drawn), the AC50 was 2.24 µM (active).
Consider `Cc1cc(Cl)nc2ccc(Cc3ccc4nc(Cl)cc(C)c4c3)cc12`, for which the activity, negative = inhibition is -13.2% [at 2.29 µM].
The same measure, in the same setting: as for `O=C(CN(c1ccccc1)S(=O)(=O)c1ccccc1)NCCSCc1ccco1`, the figure is -14.5%; as for `O=C(NNC(=S)Nc1ccccc1)C1CC1`, -21.2%.
As to `c1ccc(-c2nc(N3CCCCCC3)nc(-n3ccnc3)n2)cc1`, the AC50 was 1.26 µM (active).
Take `C[C@@H]1CC[C@@H]2C(=O)N3[C@@H](CC[C@@H](C)[C@@H]3c3ccc(-c4ccco4)cc3)C(=O)N2[C@H]1c1ccc(-c2ccco2)cc1`: the activity, negative = inhibition is -4.34% [at 11.4 µM].
Still for that read-out and setting: as for `Cc1ccc(S(=O)(=O)N[C@H]2COC(=O)C/C=C\[C@H](C)[C@@H](NS(=O)(=O)c3ccc(C)cc3)COC(=O)C/C=C\[C@@H]2C)cc1`, the figure is -10.6% [at 11.4 µM].
Regarding `O=C(Nc1cccc(F)c1)N1CC2(CCN(C(=O)c3cnccn3)CC2)C1`, the “activity, negative = inhibition” value is -8.35%.
As for `COc1ccc(-c2cc(C(F)(F)F)n3nc(C(=O)NCc4ccco4)c(Cl)c3n2)cc1`, the AC50 is 3.55 µM (active).
Take `CC(=O)Nc1ccc(N2CCCCC2)c(C(=O)Nc2cccc(C)c2)c1`: the AC50 is 14.1 µM (active).
Same read-out and setting: in the case of `CCCCNC(=O)[C@@H]1Cc2ccccc2N1C(=O)[C@H](N)CC` it was 20 µM (active).
For `CCC(C)(C)n1nnnc1C(C(C)C)N(Cc1ccco1)Cc1cc2cc3c(cc2[nH]c1=O)OCO3` (stereo not drawn), the AC50 was 14.1 µM (active).
Consider `Cc1nc2ncnn2c(C)c1CCC(=O)N1CCN(C(=O)c2ccco2)CC1`, for which the “activity, negative = inhibition” value is 2.36%.
`CCOc1ccc(N2C(=O)CN=C2Nc2ccccc2Cl)cc1`: the “activity, negative = inhibition” value was -17.1%.
`Cc1cc(C)nc(NC(=O)CCCC(=O)O)c1`: the “activity, negative = inhibition” value was -5.89%.
On the same count and under the same terms, in the case of `CCOC(=O)Nc1ccc2c(c1)N(C(=O)CCN1CCN(C)CC1)c1ccccc1S2` it was -15.3%; in that of `COc1ccc(/C=C/C(=O)Oc2cccc(/C=N/NC(=O)COc3c(C)cccc3C)c2)cc1`, -9.66%.
As to `O=C(COc1ccc2ccccc2c1)N1CCN(C(=O)c2cccnc2)CC1`, the “activity, negative = inhibition” value is -16%.
`O=C(CSCc1ccc(Cl)cc1)Nc1nccs1`: the AC50 was 0.178 µM (active).
Regarding `Cc1oc2c(C)c(O)ccc2c(=O)c1-c1ccc2ccccc2n1`, the AC50 is 2.24 µM (active).
Turning to `COc1ccc(NC(=O)N2CCCC3(CCN(S(C)(=O)=O)CC3)C2)cc1`, the “activity, negative = inhibition” value was -8.77%.
Take `Clc1ccc(C=Nc2ccc3c(c2)Cc2ccccc2-3)c(Cl)c1`: the AC50 is 0.794 µM (active).
As for `N#Cc1cccc(-c2cc(NCc3cccs3)ncn2)c1`, the AC50 was 0.794 µM (active).
Turning to `CC1CSc2nc3sc4c(c3c(=O)n21)CCCC4` (stereo not drawn), the concentration at half-maximal activity (AC50) was 3.55 µM (active).
As to `CC(C)NC(=O)N1CCCC2(CCN(C(=O)c3ccco3)CC2)C1`, the “activity, negative = inhibition” value is 7.44%.
On the same count and under the same terms, as for `CO[C@H]1COC(=O)CCC[C@H](C)[C@@H](OC)COC(=O)C/C=C\[C@@H]1C`, the figure is -4.49% [at 11.4 µM].
On to `O=C(O)/C=C\[C@H](O)c1ccc(Cl)cc1`, for which the “activity, negative = inhibition” value is -18%.
Same read-out and setting: in the case of `Cc1ccc(NC(=O)CCC(=O)NNS(=O)(=O)c2ccccc2)c(C)c1` it was -29.8%.
For the compound `COc1ncc2nc(CCc3ccccc3)c(=O)n(C3CC3)c2n1`, the concentration at half-maximal activity (AC50) was 3.16 µM (active).
`Cc1cc(C2(c3cc(C)c(O)c(C(=O)O)c3)OS(=O)(=O)c3ccccc32)cc(C(=O)O)c1O`: the activity, negative = inhibition is -9.3% [at 11.4 µM].
As for `O=c1c(CCc2ccccc2)nc2cnc(Oc3ccccc3)nc2n1C1CC1`, the AC50 was 7.94 µM (active).
